Screening data: PubChem, National Center for Advancing Translational Sciences (NCATS)
TGFb inhibitor = qHTS for Inhibitors of TGF-b; HepG2 CAGA-GFP TGF-b/SMAD3 reporter, GFP fluorescence, 18 h; TGF-beta stimulated, 500 pg/mL final; Potency, µM (highest dose often 46.1 µM), inactives show at the top dose activity, negative = inhibition, hits mostly inhibitors; 410,000 tested, 1.2% active; also: % is scaled to controls: 0 for no effect and ±100 for the full control effect; nearly all actives have a fitted effect of over 65% in size
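GFP signal (ex488/em500-530) from TGF-beta-stimulated HEPG2 CAGA-GFP cells, 500 pg/mL final, 18 h at 37 degrees C in DMEM plus 1% FBS, normalized to unstimulated and DMSO-stimulated controls.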
TDP1 cell CPT = qHTS for Inhibitors of human tyrosyl-DNA phosphodiesterase 1 (TDP1): qHTS in cells in presence of CPT. chicken DT40 Tdp1-/-;hTDP1 cells + 20 nM CPT, ATP luminescence, 48 h. Potency, µM (top dose mostly 46.2 µM), without a hit: top-dose activity change, negative = growth inhibition, actives largely listed as inhibitors. 420,000 tested, 12% active. AID 686979, 2013; also: % is scaled to controls: 0 for no effect and ±100 for the full control effect; nearly all actives have a fitted effect of over 55% in size
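Cell growth measured by CellTiter-Glo luminescence after a minimum 48 h, 37 C compound exposure with 20 nM CPT in Tdp1-knockout DT40 cells stably expressing hTDP1, seeded 400/well; qHTS titration format.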
HepG2 viability = qHTS for Inhibitors of TGF-b: Cytotox Counterscreen | HepG2 CAGA-GFP viability, ATP luminescence, 18 h | Potency, µM (series often up to 46.1 µM), without a hit: top-dose activity change, negative = cytotoxicity, hits mostly cytotoxic | 410,000 tested, 0.76% active | AID 588856, 2011
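CellTiter-Glo luminescence gave cytotoxicity after 18 hours at 37 degrees C. The cells were HepG2 CAGA-GFP in 1% FBS DMEM, stimulated with 500 pg/mL TGF-beta after compound addition. %Activity was normalised to no-cell wells (complete cell-killing) and DMSO (no toxicity), and curves were fitted and classified.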
TDP1 cell noCPT = qHTS for Inhibitors of human tyrosyl-DNA phosphodiesterase 1 (TDP1): qHTS in cells in absence of CPT | DT40 Tdp1-/- hTDP1 cells, no CPT, ATP luminescence, 48 h | Potency, µM (top dose mostly 46.2 µM), without a hit: at the top dose activity change, negative = growth inhibition, hits mostly inhibitors | 420,000 tested, 15% active | AID 686978, 2013; also: % is scaled to controls: 0 for no effect and ±100 for the full control effect; nearly all actives have a fitted effect of over 55% in size
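No-CPT arm: Tdp1-/-;hTDP1 DT40 cells (400/well) plus compounds, incubated ≥48 hr at 37 °C. Readout CellTiter-Glo luminescence.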
HT1080-NT tox = qHTS for induction of synthetic lethality in tumor cells producing 2HG: qHTS for the HT-1080-NT fibrosarcoma cell line; HT-1080-NT fibrosarcoma viability, CellTiter-Glo ATP luminescence, 48 h; Potency, µM (titrated, usually from 46.1 µM), for the others: top-dose activity, negative = less viability, actives largely listed as cytotoxic; 360,000 tested, 1.6% active;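 also: NT is the 2HG producing partner of a matched IDH1 knockdown line; 0% = DMSO-treated cells and -100% = media-only wells without cells; nearly all actives have a fitted effect of over 55% in size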
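Read-out is CellTiter-Glo luminescence after 10 minutes at room temperature, following 48 hours' compound treatment of HT-1080-NT cells (750 cells/well, RPMI, 5% FBS, 37 degrees C).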
HT1080 IDH1KD tx = qHTS for induction of synthetic lethality in tumor cells producing 2HG: qHTS for the HT-1080-IDH1KD cell line; HT-1080 IDH1 knockdown viability, ATP luminescence, 48 h; Potency, µM (series often up to 46.1 µM), for inactives: at the highest dose activity, negative = toxicity, most hits filed as cytotoxic; 360,000 tested, 2% active;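 also: 0% = DMSO wells and -100% = cell-free medium wells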
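Luminescent ATP read-out (CellTiter-Glo, 10 min at room temperature) after 48 h compound exposure at 37 °C gave viability of IDH1-knockdown HT-1080 cells. Activity was normalised to DMSO and cell-free wells, then fitted as concentration-response curves.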
Active calls of the source: *; ? = inconclusive; . = no result shown. Compounds with a hit are over-represented: about 17% of the library has one in this group of screens. Calls follow the shape of the dose curve; as a rule, active = well fitted curve in the direction sought with a large enough effect; inconclusive = small, poorly fitted or top-dose-only effect, or another doubt; inactive = no such curve, though single readings can be large; an effect the other way counts as inactive or inconclusive. Potency is read from the fitted curve at half-maximal effect.

SMILES | TGFb inhibitor | TDP1 cell CPT | HepG2 viability | TDP1 cell noCPT | HT1080-NT tox | HT1080 IDH1KD tx
C[C@@H]1CN([C@H](C)CO)C(=O)CCCn2nncc2CO[C@H]1CN(C)S(=O)(=O)c1cccc(C#N)c1 | -23.4% | -5.6% | -33.3% | -17.1% | 0.9% | 5.9%
COc1ccc(S(=O)(=O)N(CC(=O)N/N=C/c2cccs2)c2cc(C)cc(C)c2)cc1OC | -42.2% | ? | -7.0% | -27.7% | -4.7% | -17.1%
Cc1cc(C)c(C(=O)NC2CCCc3c2cnn3-c2cccc(C)c2C)o1 (stereo not drawn) | -4.9% | 20.6µM* | -8.9% | ? | -17.9% | ?
CCOc1cc(/C=N\NC(=O)Cn2nnc3ccccc32)ccc1O | -1.5% | 12.0% | 3.2% | -1.1% | 7.8% | 3.1%
Cc1c(C)n(C(=O)CN2CCN(c3ccccn3)CC2)c2ccccc12 | -5.6% | ? | -1.2% | 11.6µM* | -4.1% | -7.6%
O=C(Nc1ccccc1N1CCOCC1)c1cc2ccccc2o1 | -5.9% | 16.4µM* | -6.1% | -25.9% | -0.5% | 11.7%
O=C(c1ccc(-c2cccc(C(F)(F)F)c2)o1)N1CCCCCCC1 | ? | ? | -18.8% | -12.1% | 10.7% | 0.3%
Cc1ccc(OCC(=O)N/N=C\c2cn(C)c3ccccc23)c([N+](=O)[O-])c1 | -0.5% | ? | -45.4% | 14.6µM* | -8.3% | -2.3%
COc1cc(C(=O)NCC2CCCCC2)ccc1OCc1c(C)noc1C | -1.5% | -8.2% | 1.6% | 19.0% | 8.6% | 7.9%
CCCCn1c(O)c(N=Nc2ccccc2O)c2ccccc21 | ? | 23.1µM* | -56.9% | ? | -14.4% | -8.1%
Cc1ccc(-c2nnc(Nc3ccc4c(c3)OCO4)c3ccccc23)cc1S(N)(=O)=O | ? | ? | 2.4% | ? | -27.0% | -27.3%
CN(N)c1ccc2c(C(F)(F)F)cc(C(F)(F)F)nc2n1 | 0.0% | ? | -35.1% | ? | 6.5% | -1.0%
CCN1/C(=C/C=C/c2sc3ccccc3[n+]2CC)Sc2ccccc21 | ? | 0.184µM* | -32.1% | 0.146µM* | 1.64µM* | 1.46µM*
Cc1ccc(SC[C@H](Cc2ccccc2)N2CC[C@@H](C(C)(C)C)CCC2=O)cc1 | -10.0% | ? | 0.9% | ? | . | .
Cc1ccc(NC(=O)COc2coc(CN3c4ccccc4CC3C)cc2=O)c(C)c1 (stereo not drawn) | -4.5% | ? | -19.9% | 13µM* | -3.5% | -7.1%
CC1=C(C(N)=O)C(c2ccc(F)cc2)n2nc(-c3ccc(N(C)C)cc3)nc2N1 (stereo not drawn) | 6.1% | 0.4% | 3.6% | 0.8% | . | .
Fc1ccc(-c2nc3ccc(Cl)cn3c2Cc2cccc(F)c2)cc1 | ? | ? | -29.1% | 23.1µM* | ? | ?
CCN(CC)/[N+]([O-])=N/Oc1cc(O/N=[N+](\[O-])N(C)C)c([N+](=O)[O-])cc1[N+](=O)[O-] | 6.31µM* | . | 10µM* | . | . | .
COc1ccc(NC(=O)c2cc3nc(-c4ccccc4)cc(-c4ccccc4)n3n2)c(OC)c1 | 0.8% | 11.2µM* | 1.8% | 10µM* | 16.7% | 18.2%
CC(=O)c1cccc(-n2c(=O)c3c4c(sc3n(CC(=O)c3ccc(Cl)cc3)c2=O)CN(C(C)=O)CC4)c1 | ? | -0.7% | -19.2% | -4.9% | . | .
Cc1ccccc1NC(=O)Cc1nc(COC(=O)c2ccc(O)cc2O)cs1 | -9.0% | ? | -20.7% | ? | 1.0% | 0.3%
Cc1cccc(C)c1N=Nc1c(C)cc(O)cc1C | ? | 13.2% | 2.8% | -25.7% | ? | 20.6µM*
O=C(CCNS(=O)(=O)c1ccc(Cl)cc1)NCc1cccs1 | -3.5% | ? | -11.9% | -24.7% | -0.3% | 3.1%
C=C1C(=O)O[C@H]2[C@H]1[C@H](OC(=O)/C(C)=C\C)C[C@]1(CO1)[C@@H]1[C@H](OC(C)=O)C=C(C)[C@]21O | ? | 11.6µM* | 0.4% | 13µM* | 4.9% | ?
CCn1cc(C2=NC(C(C)C)CO2)c2ccccc21 (stereo not drawn) | 2.3% | -20.1% | -93.7% | -25.2% | -2.1% | -0.4%
SMILES | TGFb inhibitor | TDP1 cell CPT | HepG2 viability | TDP1 cell noCPT | HT1080-NT tox | HT1080 IDH1KD tx
Cc1nn2c(=O)cc(COC(=O)c3cccc(NC(=O)COc4ccccc4C)c3)nc2s1 | 18.1% | 18.4µM* | 4.0% | 20.6µM* | . | .
CCOc1cc(C(=O)CSc2nnc(CNc3ccc(Cl)cc3)o2)ccc1NC(=O)CC | ? | ? | 10µM* | ? | -22.1% | ?
Cc1cccc(N2CCN(C(=O)CN3C(=O)COc4ccc(S(=O)(=O)N5CCCCCC5)cc43)CC2)c1C | ? | ? | -0.6% | 16.4µM* | . | .
COc1cc(CCC(=O)Nc2cc(C)cc(C)c2)cc(OC)c1OC | -4.3% | -24.8% | -3.6% | 16.4µM* | 8.6% | ?
Cc1ccc(C(C)C)c(OCc2ccc(C(=O)N/N=C/c3ccc(O)c(O)c3)cc2)c1 | ? | 2.31µM* | -74.3% | 2.06µM* | -25.8% | ?
O=c1c2c(O)cc(O)cc2oc2ccc(O)c(O[C@@H]3O[C@H](CO)[C@@H](O)[C@H](O)[C@H]3O[C@H]3O[C@H](CO)[C@@H](O)[C@H](O)[C@H]3O)c12 | -10.6% | -0.5% | -1.9% | -1.9% | 1.0% | -2.6%
COc1ccc(C(=O)NN2CCOCC2)cc1 | 3.6% | 4.8% | 9.8% | 2.8% | 20.1% | 26.4%
COc1ccc(S(=O)(=O)NCC(=O)NCc2cc(=O)n(C)c(=O)n2C)cc1 | 4.9% | 2.6% | -6.4% | 9.8% | 23.4% | 12.9%
COc1cccc(N2CCN(CC(=O)NCc3ccccc3)CC2)c1 | -14.7% | 4.4% | -40.8% | 1.5% | 16.8% | 8.9%
COc1ccccc1CC(=N)N1C[C@@H]2C(=O)CCC(c3ccccc3)(c3ccccc3)[C@@H]2C1 | . | 11.9µM* | . | 21.1µM* | . | .
